From PubChem BioAssay (NCI)
Where “and” joins values, the source holds several entries; their conditions need not be identical. Identical values can stand only once. About 83,000 compounds went through this panel and 20% of them were active in at least one assay; those are over-represented in the sample as a whole.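 How to read the values: 0–100, growth inhibition (40 = 60% inhibited); 0, no net growth; -100 to 0, cell death (-40 = 40% of starting cells died; -100 = all dead).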 Calls of active or inactive are those of the source. How the source made its calls: active means growth percent below 10; inactive means the rest.

tested on: PC-3 prostate; assay: NCI-60 one-dose screen, 48 h (100 = growth as untreated, 0 = no growth, -100 = all killed); details: 10 µM unless noted

Structure (SMILES)	growth
COc1ccc(/C(C)=C(\c2ccc(OCCN3CCCCCC3)cc2)c2ccc(OC(=O)C3CCCCC3)cc2)cc1	-49.8% (active)
N=c1c2c(-c3ccccc3)c(-c3ccccc3)oc2ncn1NC(=O)c1cccnc1	93.6% (inactive)
O=C(Nc1cc(C(F)(F)F)cc(C(F)(F)F)c1)c1cc(Cl)ccc1O	5.05% (active) and -0.956% (active)

tested on: SK-MEL-5 melanoma; assay: as above; details: 10 µM unless noted

Structure (SMILES)	growth
C[N+]1=C(/C=C\C=C\c2ccccc2)C(C)(C)c2ccccc21	-39.7% (active)
O=C(/C=C/C12c3ccccc3C(c3ccccc31)C1C(=O)NC(=O)C12)c1ccncc1 (stereo not given)	27.6% (inactive)
CN1CCN(Cc2ccc(NC(=O)c3nc4ccc5[nH]ncc5c4c4c3CCCC4)cc2C(F)(F)F)CC1	-92.6% (active)
CC(=O)c1nn(-c2ccccc2)/c(=N/N=Cc2cn(-c3ccccc3)nc2-c2cc3ccccc3oc2=O)s1	101% (inactive)
CN1CCN(Cc2ccc(NC(=O)c3cccc(C#Cc4c(N)ncc5ccc(F)cc45)c3)cc2C(F)(F)F)CC1	-83.1% (active)
CCN(C(=O)N1CCN(c2cc3c(cc2F)c(=O)c(C(=O)O)cn3C2CC2)CC1)c1nc(-c2ccccc2)cs1	11.7% (inactive)
COc1ccc(-c2ccccc2)cc1-c1c(Nc2cc(Cl)cc(Cl)c2O)c(=O)c1=O	-40.7% (active)
COc1cc(CO)cc2cc3ccccc3nc12	105% (inactive)
N=C(N)c1ccc(-c2ccc(-c3ccc(Cl)c(Cl)c3)s2)cc1	94.8% (inactive)
Cc1c(C(=O)OCCCCOC(=O)c2c(C)n(C)c3scc[n+]23)[n+]2ccsc2n1C	142% (inactive)
COc1ccc(/C(C)=C(\c2ccc(OCCN3CCOCC3)cc2)c2ccc(OC(=O)C3CCCCC3)cc2)cc1	110% (inactive)
CCOc1ccccc1NC(=O)c1cc2ccccc2cc1O	25.6% (inactive)
O=S(=O)(Nc1ccc(F)cc1)c1ccc(-c2cnc(C3CC3)o2)cc1	25.5% (inactive)
CN(C)c1ccc2nc3ccc(=O)cc-3sc2c1	-94.8% (active) and -89.9% (active)
COC(=O)N/N=C/c1c[n+]([O-])c2ccccc2[n+]1[O-]	114% (inactive)
COc1cc(F)c(/C=C/c2cc(/C=C/c3cc(OC)c(OC)cc3F)n(-c3cc(F)cc(F)c3)n2)cc1OC	23.6% (inactive)

Structure (SMILES)	growth
Clc1ccc(CNc2ccc3nc(CCC4CCCCC4)[nH]c3c2)cc1	0.653% (active)
FC(F)(F)Sc1ccc(/C=C/c2cc(/C=C/c3ccc(SC(F)(F)F)cc3)n(-c3ccccc3)n2)cc1	98.3% (inactive)
CC(=O)N1N=C(c2ccc(Nc3nc(Nc4ccc(F)cc4)nc(Nc4ccc(F)cc4)n3)cc2)CC1c1ccccc1 (stereo not given)	69.6% (inactive)
COC1/C=C/OC2(C)Oc3c(C)c(O)c4c(O)c(c(C=NOC(c5ccccc5)c5ccccc5)c(O)c4c3C2=O)NC(=O)/C(C)=C/C=C/C(C)C(O)C(C)C(O)C(C)C(OC(C)=O)C1C (stereo not given)	6.07% (active)
Nc1ccccc1SC(CC(=O)c1ccccc1)c1ccc([N+](=O)[O-])cc1 (stereo not given)	105% (inactive)
Cc1ccc(/C=C/c2c(C(=O)/C=C/c3ccccc3)c(C)nc3ccccc23)cc1	32.3% (inactive)
COc1ccc(/C=C(\C#N)c2cc3ccccc3[nH]2)cc1	22.2% (inactive)
Cc1ccc(Cl)cc1N1CCN(C(=O)[C@@H]2C[C@@H]2c2ccc(F)cc2)CC1	80.7% (inactive)
COc1ccc(/C=C2/C(=O)N=C3N2NC(c2ccccc2)=CN3c2ccccc2)cc1	97.4% (inactive)
COc1ccc2nc3cc(Cl)ccc3c(NCCCNCCC(C)O)c2c1 (stereo not given)	-96.7% (active)
COc1ccc(-c2nc(Cl)c3c(C)nn(-c4ccc(F)cc4)c3n2)cc1	100% (inactive)
C=CCOc1ccc(/C=C2\SC(=S)N(CCc3ccc(O)cc3)C2=O)cc1	94.4% (inactive)
O=C1N=c2ccccc2=C1c1sc(=S)n(C2CC(=O)N(c3ccc(Cl)cc3)C2=O)c1O (stereo not given)	102% (inactive)
COc1c(O)c(O)cc2c3c(oc12)CC(c1ccc2c(c1)OCO2)CC3=O (stereo not given)	31.4% (inactive)
O=C(c1cccc(Br)c1)N1CCN(c2ccnc3cc(Cl)ccc23)CC1	82.2% (inactive)
Cc1ccc(S(=O)(=O)OC[C@@]2(C)CC[C@]3(C)CC[C@]4(C)C(=C3C2)C=C[C@@H]2[C@@]3(C)CCCNC(C)(C)[C@@H]3CC[C@]24C)cc1	76.5% (inactive)
